Hits are enriched below; roughly 5.9% of the tested compounds scored in any of these assays.
KB-V1 MDR tox: kills drug-selected multidrug resistant KB-V1 cells; KB-V1 MDR cells viability, CellTiter-Glo, 72 h; Potency, µM (highest dose often 46.1 µM), hits mostly cytotoxic; actives 3.4% (n = 400,000); AID 1347076; note: % is set by controls: 0 for no effect and ±100 for the full control effect; nearly all actives have a fitted effect of over 60% in size
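KB-V1, DMEM (no phenol red) + 10% FBS; cpd pin-transferred, titration series; 72 h, 37 degrees C; CellTiter-Glo, luminescence. Data normalized, curve-fit.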
TGFb inhibitor: TGF-b pathway inhibition. HepG2 CAGA-GFP TGF-b/SMAD3 reporter, GFP fluorescence, 18 h; TGF-beta stimulated, 500 pg/mL final. Potency, µM (top dose mostly 46.1 µM), for the others: at the highest dose activity, negative = inhibition, usual class: inhibitors. actives 1.2% (n = 410,000). AID 588855; note: % is set by controls: 0 for no effect and ±100 for the full control effect; nearly all actives have a fitted effect of over 65% in size
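Inhibition was scored as loss of TGF-beta-induced (500 pg/mL final, 18 hours, 37 degrees C) GFP in HEPG2 cells carrying a CAGA-GFP reporter, in DMEM with 1% FBS. Well GFP was summed per cell; Activity was normalised to unstimulated and stimulated DMSO wells, then concentration-response fitting.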
ATXN viability: viability counter-screen for ATXN expression inhibitors; Potency, µM (top dose mostly 56.7 µM), most hits filed as cytotoxic; actives 0.49% (n = 400,000); S2 cells (HEK-293 line with an ATXN2-luciferase reporter) viability, CellTiter-Fluor protease fluorescence, 24 h; note: nearly all actives have a fitted effect of over 40% in size
ATXN2 expr inh: inhibitors of ATXN2 expression | HEK-293 ATXN2-luciferase reporter, luminescence, 24 h | Potency, µM (doses to about 57 µM), without a hit: at the top dose activity change, negative = inhibition, usual class: inhibitors | actives 0.72% (n = 360,000) | AID 1745845; note: % is set by controls: 0 for no effect and ±100 for the full control effect; nearly all actives have a fitted effect of over 55% in size
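qHTS (up to 57 uM final) was run with 24 h compound exposure of reporter cells at 37 °C. Each well was multiplexed: SteadyGlo luminescence measured ATXN2-luciferase expression after a fluorogenic Gly-Phe-AFC viability readout (25 uM final).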
KB-3-1 tox: KB-3-1 parental cell cytotoxicity | actives 1.4% (n = 400,000) | AID 1347075 | Potency, µM (top dose mostly 46.1 µM), usual class: cytotoxic | KB-3-1 viability, CellTiter-Glo ATP luminescence, 72 h; note: % is set by controls: 0 for no effect and ±100 for the full control effect; nearly all actives have a fitted effect of over 60% in size
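Screening of KB-3-1 cells (DMEM, 10% FBS, phenol-red free) ran from lowest to highest compound concentration; after 72 h at 37 °C viability was read luminescently and curves fitted.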
HepG2 viability: counter-screen for TGF-b inhibitors: cytotoxicity in HepG2 cells; HepG2 CAGA-GFP viability, ATP luminescence, 18 h; Potency, µM (top dose mostly 46.1 µM), without a hit: at the highest dose activity change, negative = cytotoxicity, usual class: cytotoxic; AID 588856; actives 0.76% (n = 410,000)
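HepG2 CAGA-GFP cells (1000/well, DMEM with 1% FBS) received compound, then TGF-beta at 500 pg/mL final, and were incubated 18 hours at 37 degrees C. Viability was read by CellTiter-Glo luminescence. Media-only wells were set as complete cell-killing and DMSO as no toxicity.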
* marks the source's active call; other numbers are inactive results; i = inactive; ? = inconclusive; . = no result shown; ! = repeats disagree; [ ] = another dose, or the depositor's remark. Calls come from the whole dose curve; as a rule, active = well fitted curve in the direction sought with a large enough effect; inconclusive = small, poorly fitted or top-dose-only effect, or another doubt; inactive = no such curve, though single readings can be large; an effect the other way counts as inactive or inconclusive. Potency is the fitted concentration of half-maximal effect.

SMILES | KB-V1 MDR tox | TGFb inhibitor | ATXN viability | ATXN2 expr inh | KB-3-1 tox | HepG2 viability
CC1(C)CC(N2CCN(c3ccccc3)CC2)=CC(=[N+]2CCCC2)C1 | i | -20% | i | ? | 12µM* | -3%
C#C[C@]1(O)CC[C@H]2[C@@H]3CCC4=CC(=O)CC[C@@H]4[C@H]3CC[C@@]21C | 2.3µM* | 13% | i | 3% | ? | -10%
CCOC(=O)N1CCN(C(=O)CN(c2cccc(C)c2)S(=O)(=O)c2ccccc2)CC1 | 2.9µM* | -2% | i | 4% | i | -114%
COc1ccc(-c2noc(CN(C(=O)C(C)(C)C)C(C)C)n2)cc1 | 21µM* | 0% | i | 20% | i | 1%
NC(=O)c1nn2c(C(F)(F)F)cc(-c3ccc(Br)cc3)nc2c1Cl | i | 38% | . | . | i | -2%
COc1cc2c(NC3CCN(C)CC3)nc(N3CCCCC3)nc2cc1OCCOCCN1CCCC1 | i | ? | . | . | ? | -2%
CCCCNC(=O)c1ccc2c(OCC)n(CCCC)nc2c1 | i | 2% | i | 1% | i | 0%
O=C(OCCN1C(=O)c2cccc3c(N4CCOCC4)ccc(c23)C1=O)c1ccc(Cl)cc1 | i | -6% | . | -21% | i | 7%
CN(C)c1cc[n+](CC(=O)Nc2c(Cl)cc(Cl)cc2Cl)cc1 | i | ? | i | -11% | 8.2µM* | -59%
CCOC(=O)c1c(-c2ccccc2)nc2cc(C)ccn12 | 15µM* | 5% | i | 54% | i | -33%
CN1C(=O)N(C)c2cccc3cccc1c23 | i | 0% | i | -12% | i | 3%
O=C(Nc1ccc(Cl)c(Cl)c1)Nc1ccccc1C(=O)O | 15µM* | -17% | ? | 16% | ? | -25%
C=CCc1c(C)nc(-c2ccccc2)nc1Nc1ccc(O)cc1 | 13µM* | ? | ? | ? | 21µM* | -24%
COc1ccc(C2=NOC(C(=O)NCc3ccc(F)cc3)C2)cc1OC (stereo not given) | 0.52µM* | ? | ? | -13% | i | -3%
Cc1cccc(NC2=C/C(=N/S(=O)(=O)c3cccs3)c3ccccc3C2=O)c1 | ? | ? | ? | ? | ? | 1%
Clc1ccc(SCc2csc(N3CCOCC3)n2)cc1 | i | ? | . | 14% | i | -8%
COc1ccccc1C(=O)N[C@@H]1c2ccccc2C2(CCN(Cc3cccnc3)CC2)[C@H]1O | . | . | i | . | . | .
COc1ccc2cc3cc(C(=O)Nc4ccccc4N4CCN(C)CC4)oc3nc2c1 | 12µM* | -9% | . | ? | ? | 10µM*
COc1ccc(S(=O)(=O)N2CCC3(CC2)OCCN3S(=O)(=O)c2cccs2)cc1 | 8.2µM* | 6% | ? | 7% | i | 0%
CC(C)OCCCNC(=O)CCCn1c(SCC(=O)c2ccc(Br)cc2)nc2c(sc3ccccc32)c1=O | . | -13% | . | . | . | 2%
CCCCCCC[n+]1ccc(C)c2ccccc21 | i | ? | . | . | 0.58µM* | -4%
CCC(C)(C)C1CCc2[nH]nc(C(=O)N/N=C(\C)c3ccco3)c2C1 (stereo not given) | i | 14µM* | ? | -33% | i | -66%
CCCCCn1c(CN2CCN(c3cccc(Cl)c3)CC2)nc2c1c(=O)[nH]c(=O)n2C | ? | ? | ? | 25µM* | 23µM* | -71%
c1cncc(-c2nc(N3CCCCCC3)c3ccccc3n2)c1 | 4.1µM* | -12% | i | -22% | i | -21%
CC1=C(C(=O)OCc2ccc3c(c2)OCO3)C(c2ccccc2)NC(=O)N1 (stereo not given) | 12µM* | 3% | i | ? | 23µM* | -10%
SMILES | KB-V1 MDR tox | TGFb inhibitor | ATXN viability | ATXN2 expr inh | KB-3-1 tox | HepG2 viability
Cc1c(C(=O)O)oc2ccc(S(=O)(=O)N3CCCC3)cc12 | ? | 0% | i | . | i | 1%
CCCN1CCC(C)(C(=O)Nc2cccc(OC(C)C)c2)C1 (stereo not given) | i | 1% | i | 11% | i | -19%
O=C(N/N=C/c1ccccn1)c1cc(-c2ccccc2)nc2ccccc12 | i | 10µM* | ? | . | i | -22%
Cc1ccccc1CSc1cn(CCNC(=O)c2cccs2)c2ccccc12 | ? | ? | ? | ? | ? | -40%
COCCN1Cc2cccc(C(=O)Nc3cccc(-c4nc5ccccc5[nH]4)c3)c2C1=O | 10µM* | 32% | ? | ? | ? | -2%
CO[C@@H]1CN(C)C(=O)c2ccc(NC(=O)C3CCCC3)cc2OC[C@@H](C)N(Cc2ccc(F)cc2)C[C@H]1C | 23µM* | . | . | . | ? | .
COc1ccc(C(O)c2nccc3cc(OC)c(OC)cc23)cc1OC (stereo not given) | 8.2µM* | -15% | i | 1% | ? | -36%
Cc1cc(-c2nn(-c3ccccc3F)cc2CN2CCN(c3ccccn3)CC2)c(C)s1 | 16µM* | -14% | i | 6% | i | -29%
O=C(Nc1ccc(Oc2ccccc2)cc1)C1CCN(S(=O)(=O)c2ccccc2)CC1 | 6.5µM* | -14% | ? | -34% | ? | -36%
Cn1c(CC2C(=O)Nc3ccc(Br)cc32)nc2ccccc2c1=O (stereo not given) | 10µM* | ? | i | -11% | ? | 13%
CCOC(=O)c1c(C)oc2ccc(N(C(=O)c3ccncc3)S(=O)(=O)c3ccc(F)cc3C)cc12 | ? | ? | ? | ? | i | 14µM*
O=C1NC(=O)C(=Cc2ccc(-c3ccc(F)cc3)o2)S1 | . | . | . | 23% | . | .
N#Cc1cccc(S(=O)(=O)N2CCN(S(=O)(=O)c3ccc4c(c3)OCCO4)CC2)c1 | i | -2% | . | . | i | 4%
COc1ccc(-c2nnc(C3CCN(S(=O)(=O)c4cccc(Cl)c4)CC3)o2)cc1 | i | ? | 11µM* | 18µM* | ? | -48%
COc1ccc(CN2CCN(C(=O)CCC(=O)c3ccc(C)s3)CC2)cc1OC | 4.1µM* | -8% | ? | 10% | i | -1%
Cc1ccc(N=c2ssnc2Cl)cc1 | i | ? | i | -16% | ? | -44%
COc1ccc(C2NC(=O)NC(C)=C2C(=O)Nc2cc(C)cc(C)c2)c(OC)c1 (stereo not given) | i | -8% | i | 4% | i | -13%
O=C(NC1CCCC1)c1cn(C2CCCN(Cc3ccc4c(c3)OCCO4)C2)nn1 (stereo not given) | . | . | i | . | . | .
COc1ccc2c(C)nc(N/C(N)=N/S(=O)(=O)c3ccc(C)cc3)nc2c1 | i | -26% | i | -23% | i | -16%

Screens: PubChem BioAssay, National Center for Advancing Translational Sciences (NCATS)
